Many of the other results were omitted from the sample, so hits are more common in it than they were.
Dicer processing – inhibitors of Dicer pre-microRNA processing, primary screen, biochemical, cat-ELCCA, chemiluminescence; Endoribonuclease Dicer (Homo sapiens), Q9UPY3; cat-ELCCA pre-miR-21 Dicer processing; hits give high values; z-score at 25 µM; 47,000 tested, 6% active; AID 1347074, 2019; in the data active means z-score above about 3, passing the limit was not always enough;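 further: plate controls were vehicle for no effect and no enzyme for full effect; higher signal means more uncleaved substrate so more Dicer inhibition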
* marks the source's active call; other numbers are inactive results.

SMILES	Dicer processing
COc1ccc(/C=C/c2sc(C)c(C)[n+]2C)cc1	-4.76
Cc1cc(SCCS(=O)(=O)CCSc2cc(C)c(Cl)cc2C)c(C)cc1Cl	1.78
CCOC(=O)C1=CNc2ccccc2N=C1N	-0.57
O=C(O)CCC(=O)c1ccc(Cl)cc1	-0.17
O=C(CSc1nnnn1-c1ccccc1)Nc1cccc(F)c1	0.09
CCOc1cc(-c2cc(OCC)c3c(C)oc(C)c3c(=O)c2)ccc1O	3.55*
CC(C)(CO)NC(=S)Nc1cccc(F)c1	-0.02
COc1cc(/C=N/NC(=S)Nc2ccccc2OC)ccc1O	5.12*
CC(=O)CSc1n[nH]c(CN2c3ccccc3Sc3ccccc32)n1	3.5*
Cc1ccc(C(=O)Nc2cnc3ccc(C)cn3c2=O)cc1	-0.6
COc1ccc(-c2cnc3c(-c4ccc(Cl)cc4)c(C)nn3c2N)cc1OC	0.45
CC(=O)/C(N=Nc1ccc(F)cc1)=C(\C)O	0.97
Nc1ccc(-c2nc3ccc(-c4nc5ccc(N)cc5[nH]4)cc3[nH]2)cc1	2.15
COCCN1CN=C(NS(=O)(=O)c2ccc(C)cc2)NC1	0.48
O=C(CSc1ncnc2ccccc12)Nc1cccc2nsnc12	1.21
COC(=O)CCCCCCCC(=O)Nc1cc(C)on1	-0.52
CCOC(=O)C1=Nn2c(nnc2-c2ccccc2)SC1	-0.48
CCOC(=O)c1sc2nc(C)cc(C)c2c1NC(=O)Nc1cccc(Cl)c1	0.39
CCOc1nc(-c2ccc(C)cc2)ccc1-c1noc(-c2ccco2)n1	1.24
Cc1nn(C)c2oc(=O)cc(C(F)(F)F)c12	-1.94
COC(=O)CC/C(=N\NS(=O)(=O)c1ccc(C)cc1)c1ccn(S(=O)(=O)c2ccccc2)c1	-2.65
O=C(OCC#CCOC(=O)c1cccnc1)c1cccnc1	0.13
N#CCCOCC1CCN(Cc2ccccc2)CC1	0.38
COC(=O)C1=C(C)NC2=C(C(=O)CC(C)(C)C2)C1c1ccc(O)c(OC)c1 (stereo unspecified)	-1.22
COc1cccc(-c2nc(-c3ccc(Cl)cc3)no2)c1OC	0.41
SMILES	Dicer processing
Oc1ccccc1C1=NN2C(C1)c1ccccc1OC2c1cccnc1 (stereo unspecified)	12.3*
CCN(CC)C(=O)Cn1cc(C(=O)c2cccs2)c2ccccc21	1.04
CCOC(=O)c1sc(NC(=O)C2CCCO2)c(C(=O)OCC)c1C (stereo unspecified)	-0.87
COc1cc(C2Nc3ccccc3NC3=C2C(=O)CC(c2ccccc2)C3)cc(Br)c1O (stereo unspecified)	4.89*
O=C(Cn1nc(C(F)(F)F)c2c1CCCC2)N1CCCc2ccccc21	0.09
COc1ccc(Oc2sccc2[N+](=O)[O-])cc1	0.72
CCc1ccccc1NC(=S)NNS(=O)(=O)c1ccc(C)cc1	0.82
CC1(C)Cc2c(sc3ncn4nc(-c5ccncc5)nc4c23)CO1	3.14*
S=C(NN=C1CCCCCC1)Nc1ccccc1	2.64
CCOC(=O)c1cc(-n2c(C)ccc2C)ccc1N1CCCCC1	0.63
CCOC(=O)CN1C(=O)C2CC=C(Cl)CC2C1=O (stereo unspecified)	3.14*
O=C(CSc1nc2ccccc2nc1N1CCOCC1)NCc1ccco1	3.41*
O=S(=O)(Nc1ccccc1N1CCOCC1)c1ccc2c(c1)OCC2	7.59
COc1ccc(CN2CCN(Cc3ccc4c(c3)OCO4)CC2)cc1	0.54
CC(c1ccccc1)n1c(SCC(=O)c2ccc(F)cc2)n[nH]c1=O (stereo unspecified)	0.42
COc1ccc(/C=C/c2ccc(OC)cc2)cc1	3.15*
Cc1ccc2ncnc(NCc3ccco3)c2c1	4.49*
COc1ccc(CCN2C(=O)C(Oc3ccccc3C)C2c2ccc3c(c2)OCO3)cc1 (stereo unspecified)	1.84
CC(C)(C)SCCNc1nc(NCCSC(C)(C)C)nc(Sc2ccc(Cl)cc2)n1	0.71
FC(F)(F)c1ccc(N2CCCN(c3ncnc4scc(-c5ccccc5)c34)CC2)nc1	-0.39
COC(=O)c1c(NC(=O)C2COc3ccccc3O2)sc2c1CCCC2 (stereo unspecified)	0.53
CN(C)c1ccc(C2Nc3ccccc3NC3=C2C(=O)CC(c2cccs2)C3)cc1 (stereo unspecified)	-3.09
COC(=O)Cc1cc(OC)c(OC)cc1C(C)=O	0.72
COc1ccc(NC(=O)c2ccc3ncccc3c2)cc1	-2.54
CCOC(=O)CSc1nc2ccccc2[nH]1	-0.04
SMILES	Dicer processing
COc1ccc(C2CC(=O)C3=C(C2)NC(C)=C(C#N)C3c2ccc(Br)cc2)cc1 (stereo unspecified)	0.83
CCc1nc2nc(C)c(Cc3cccc(Cl)c3)c(=O)n2[nH]1	273
N/C(=N\NS(=O)(=O)c1ccc(Cl)cc1)c1cnccn1	-0.58
Cc1ccc2occ(C3Nc4ccccc4NC4=C3C(=O)CC(c3ccccc3)C4)c(=O)c2c1 (stereo unspecified)	1.13
COc1ccc(Cc2nnc(N)o2)cc1OC	0.68
CN(C)/C=C/C=c1/c(=O)c2cccc3cccc1c32	3.72*
Cc1nc(N2CCN(Cc3ccc4c(c3)OCO4)CC2)[nH]c(=O)c1C	3.23*
COc1cc2c(cc1OC)C(C)N(C(=O)CSCC(=O)O)CC2 (stereo unspecified)	0.42
COc1ccc(Br)c(OC)c1C(=O)NC(=O)Nc1c(C)cc(Br)cc1C	-0.4
CCOC(=O)c1nnc2cc(-c3cccs3)sc2n1	-0.75
CCSCCOC(=O)C1=C(C)NC2=C(C(=O)CCC2)C1c1ccc(OC)cc1OC (stereo unspecified)	0.01
O=c1c2oc3nc(-c4ccccc4)cc(-c4ccco4)c3c2ncn1/N=C/c1ccc(F)cc1	2.5
C=C1c2cccc(O)c2C(O)=C2C(=O)[C@]3(O)C(O)=C(C(N)=O)C(=O)[C@@H](N(C)C)[C@@H]3[C@@H](O)[C@H]12	22.5*
CCOC(=O)CC(=O)CSc1nnc(NC(=O)c2ccc(C)cc2)s1	-1.35
CCOc1ccc(C2Oc3ccc(Cl)cc3C3CC(c4ccco4)=NN32)cc1 (stereo unspecified)	3.82*
CCOC(=O)Oc1cc2oc(=O)sc2cc1Cl	-1.15
CCOC(=O)c1ccc2nsnc2c1	1.97
